From the supplement of paper PMC11732987, “Enantioselective OTUD7B fragment discovery through chemoproteomics screening and high-throughput optimisation” (Communications Chemistry, 2025)

Tests used:
Test in all cases: log2 ratio of Biotin-Ahx-Ub-VS probe labelling (fragment/DMSO); higher = less target engagement (more negative = stronger competition), active = hit call of the paper (q ≤ 0.05, log2 ratio ≤ -1)
Conditions in all cases: compound concentration: 200 uM; treatment time: 3 h
USP42 = biological target: T1, USP42 (UniProt Q9H9J4)
T1 sequence (whole entry): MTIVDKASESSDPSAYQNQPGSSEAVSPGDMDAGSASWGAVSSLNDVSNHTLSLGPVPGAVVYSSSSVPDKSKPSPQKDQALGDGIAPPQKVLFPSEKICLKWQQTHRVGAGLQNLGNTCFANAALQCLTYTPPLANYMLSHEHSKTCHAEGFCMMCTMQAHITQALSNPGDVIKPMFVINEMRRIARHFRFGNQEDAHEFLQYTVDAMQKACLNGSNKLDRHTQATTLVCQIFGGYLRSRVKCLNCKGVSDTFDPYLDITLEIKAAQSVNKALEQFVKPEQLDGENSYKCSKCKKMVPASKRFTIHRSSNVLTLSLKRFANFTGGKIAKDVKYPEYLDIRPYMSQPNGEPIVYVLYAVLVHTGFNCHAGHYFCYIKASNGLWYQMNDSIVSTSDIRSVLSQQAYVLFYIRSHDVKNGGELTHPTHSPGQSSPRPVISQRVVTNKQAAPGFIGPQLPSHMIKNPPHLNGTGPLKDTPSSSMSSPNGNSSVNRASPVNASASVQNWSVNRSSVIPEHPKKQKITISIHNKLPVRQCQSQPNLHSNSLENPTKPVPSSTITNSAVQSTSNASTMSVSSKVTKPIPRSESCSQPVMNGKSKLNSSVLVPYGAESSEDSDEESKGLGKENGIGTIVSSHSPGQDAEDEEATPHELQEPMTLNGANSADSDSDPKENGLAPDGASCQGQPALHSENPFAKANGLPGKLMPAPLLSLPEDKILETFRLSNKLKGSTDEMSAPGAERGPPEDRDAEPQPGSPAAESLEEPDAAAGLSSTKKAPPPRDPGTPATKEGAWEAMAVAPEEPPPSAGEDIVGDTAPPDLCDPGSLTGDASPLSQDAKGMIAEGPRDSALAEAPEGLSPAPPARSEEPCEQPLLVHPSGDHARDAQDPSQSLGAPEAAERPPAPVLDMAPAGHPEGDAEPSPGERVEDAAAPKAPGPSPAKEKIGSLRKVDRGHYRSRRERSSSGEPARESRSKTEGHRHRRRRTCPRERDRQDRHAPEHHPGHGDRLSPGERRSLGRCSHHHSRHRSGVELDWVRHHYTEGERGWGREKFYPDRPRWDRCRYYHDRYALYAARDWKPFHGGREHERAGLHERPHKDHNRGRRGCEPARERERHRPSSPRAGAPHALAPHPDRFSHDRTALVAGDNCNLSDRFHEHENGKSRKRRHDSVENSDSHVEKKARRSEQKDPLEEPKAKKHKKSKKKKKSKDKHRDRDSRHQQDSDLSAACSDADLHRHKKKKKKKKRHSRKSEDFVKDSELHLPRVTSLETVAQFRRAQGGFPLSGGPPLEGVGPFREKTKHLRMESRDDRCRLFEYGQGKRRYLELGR
Method in brief: (§1)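 Labelling with Biotin-Ahx-Ub-VS (0.5 µM final, 1 h) followed a 3 h triplicate treatment of HEK293T lysate (495 µg per sample, Tris/CHAPS/IGEPAL buffer with protease inhibitors) with fragment at 200 µM or vehicle. Labelled DUBs were NeutrAvidin-enriched, digested with LysC and trypsin, and run by diaPASEF LC-MS/MS. The values, average log2 fragment/vehicle ratios by unpaired t-test, come from global-median-normalised Spectronaut label-free quantities. Proteins with ≥2 unique peptides were used.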

USP46 = USP46 (UniProt P62068)
Method in brief: as §1

USP47 = biological target: T2, USP47 (UniProt Q96K76)
T2 sequence (whole entry): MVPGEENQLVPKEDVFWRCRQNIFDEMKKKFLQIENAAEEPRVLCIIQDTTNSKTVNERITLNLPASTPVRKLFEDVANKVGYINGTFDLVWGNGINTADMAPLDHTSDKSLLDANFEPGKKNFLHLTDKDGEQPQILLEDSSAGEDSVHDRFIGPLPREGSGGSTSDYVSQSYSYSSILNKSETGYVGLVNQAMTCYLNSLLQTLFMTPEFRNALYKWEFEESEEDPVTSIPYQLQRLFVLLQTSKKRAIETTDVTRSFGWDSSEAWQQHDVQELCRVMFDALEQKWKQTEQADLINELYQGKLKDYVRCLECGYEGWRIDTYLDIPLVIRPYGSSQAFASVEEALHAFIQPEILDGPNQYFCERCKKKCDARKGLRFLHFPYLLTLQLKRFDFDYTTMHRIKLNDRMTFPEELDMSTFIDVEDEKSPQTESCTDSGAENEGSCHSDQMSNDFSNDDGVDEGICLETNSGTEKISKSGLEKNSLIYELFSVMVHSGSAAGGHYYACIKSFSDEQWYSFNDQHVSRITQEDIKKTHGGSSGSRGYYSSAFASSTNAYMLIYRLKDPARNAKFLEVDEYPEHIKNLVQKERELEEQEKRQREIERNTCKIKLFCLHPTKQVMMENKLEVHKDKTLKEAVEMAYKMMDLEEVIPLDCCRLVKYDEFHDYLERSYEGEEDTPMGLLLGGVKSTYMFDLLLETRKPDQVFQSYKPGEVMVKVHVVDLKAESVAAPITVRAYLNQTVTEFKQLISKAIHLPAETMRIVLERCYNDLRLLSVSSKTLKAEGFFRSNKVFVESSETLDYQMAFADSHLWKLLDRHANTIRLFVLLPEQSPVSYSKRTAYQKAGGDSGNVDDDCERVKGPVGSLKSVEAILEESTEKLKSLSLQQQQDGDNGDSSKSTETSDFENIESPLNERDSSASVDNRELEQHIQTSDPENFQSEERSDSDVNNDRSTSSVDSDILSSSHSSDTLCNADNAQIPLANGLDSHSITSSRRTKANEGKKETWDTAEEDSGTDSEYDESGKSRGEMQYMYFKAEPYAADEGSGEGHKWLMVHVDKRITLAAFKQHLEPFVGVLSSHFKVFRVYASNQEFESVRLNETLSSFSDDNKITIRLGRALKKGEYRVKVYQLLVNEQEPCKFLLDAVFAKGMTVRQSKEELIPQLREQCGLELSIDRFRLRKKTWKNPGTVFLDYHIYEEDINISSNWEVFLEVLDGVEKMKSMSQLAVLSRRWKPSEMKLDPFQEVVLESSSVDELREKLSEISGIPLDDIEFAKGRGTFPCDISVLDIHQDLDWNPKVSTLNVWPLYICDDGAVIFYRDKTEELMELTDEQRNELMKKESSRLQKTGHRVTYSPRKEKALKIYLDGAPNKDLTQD
Method in brief: as §1

USP48 = biological target: T3, USP48 (UniProt Q86UV5)
T3 sequence (whole entry): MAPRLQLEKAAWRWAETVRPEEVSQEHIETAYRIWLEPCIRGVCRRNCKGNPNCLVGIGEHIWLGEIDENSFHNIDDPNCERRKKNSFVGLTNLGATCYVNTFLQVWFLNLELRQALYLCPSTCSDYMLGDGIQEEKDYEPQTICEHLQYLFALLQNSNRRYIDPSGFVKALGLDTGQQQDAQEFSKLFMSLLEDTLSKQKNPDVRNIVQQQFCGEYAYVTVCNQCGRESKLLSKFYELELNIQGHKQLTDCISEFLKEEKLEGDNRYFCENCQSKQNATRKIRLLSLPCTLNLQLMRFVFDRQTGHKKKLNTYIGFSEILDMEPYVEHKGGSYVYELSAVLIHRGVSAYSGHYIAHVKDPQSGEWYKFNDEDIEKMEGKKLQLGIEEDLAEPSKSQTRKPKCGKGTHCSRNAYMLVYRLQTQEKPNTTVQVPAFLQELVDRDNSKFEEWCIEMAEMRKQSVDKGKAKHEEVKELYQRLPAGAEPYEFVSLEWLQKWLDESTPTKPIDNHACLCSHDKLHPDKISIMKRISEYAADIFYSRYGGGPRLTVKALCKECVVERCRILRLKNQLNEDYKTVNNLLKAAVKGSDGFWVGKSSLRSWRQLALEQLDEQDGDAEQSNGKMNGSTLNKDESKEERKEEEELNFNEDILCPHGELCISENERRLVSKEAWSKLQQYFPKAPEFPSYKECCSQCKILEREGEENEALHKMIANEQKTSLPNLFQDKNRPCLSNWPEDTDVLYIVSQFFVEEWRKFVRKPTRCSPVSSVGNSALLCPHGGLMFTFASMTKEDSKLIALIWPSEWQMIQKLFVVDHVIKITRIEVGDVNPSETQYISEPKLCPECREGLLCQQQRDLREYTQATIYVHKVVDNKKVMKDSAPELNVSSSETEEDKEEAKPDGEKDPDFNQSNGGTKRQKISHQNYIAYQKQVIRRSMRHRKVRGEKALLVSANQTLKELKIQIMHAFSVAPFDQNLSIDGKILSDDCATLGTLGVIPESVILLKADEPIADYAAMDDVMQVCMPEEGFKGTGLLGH
Method in brief: as §1

USP5 = biological target: T4, USP5 (UniProt P45974)
T4 sequence (whole entry): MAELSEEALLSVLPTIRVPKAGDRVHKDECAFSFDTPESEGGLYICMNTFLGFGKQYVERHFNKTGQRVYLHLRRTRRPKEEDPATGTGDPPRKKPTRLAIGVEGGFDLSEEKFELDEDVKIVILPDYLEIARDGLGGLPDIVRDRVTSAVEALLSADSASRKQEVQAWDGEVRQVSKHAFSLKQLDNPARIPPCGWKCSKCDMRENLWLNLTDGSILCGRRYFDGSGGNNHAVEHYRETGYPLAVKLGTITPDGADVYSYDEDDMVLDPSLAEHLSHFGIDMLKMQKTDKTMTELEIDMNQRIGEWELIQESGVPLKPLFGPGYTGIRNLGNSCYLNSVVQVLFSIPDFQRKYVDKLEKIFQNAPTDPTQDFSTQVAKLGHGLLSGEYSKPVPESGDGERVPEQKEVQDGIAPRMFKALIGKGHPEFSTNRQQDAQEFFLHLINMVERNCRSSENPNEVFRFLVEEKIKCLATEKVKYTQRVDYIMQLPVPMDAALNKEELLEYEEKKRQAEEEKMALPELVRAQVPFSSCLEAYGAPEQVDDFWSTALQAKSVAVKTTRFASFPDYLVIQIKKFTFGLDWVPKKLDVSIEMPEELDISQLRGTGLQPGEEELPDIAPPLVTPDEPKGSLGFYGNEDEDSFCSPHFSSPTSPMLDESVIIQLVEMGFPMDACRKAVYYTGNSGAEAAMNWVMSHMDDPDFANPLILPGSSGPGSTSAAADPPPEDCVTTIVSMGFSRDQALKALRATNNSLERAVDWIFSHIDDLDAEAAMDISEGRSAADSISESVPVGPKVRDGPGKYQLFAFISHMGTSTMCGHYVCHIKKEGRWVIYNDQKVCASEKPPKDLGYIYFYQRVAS
Method in brief: as §1

USP54 = USP54 (UniProt Q70EL1)
Method in brief: as §1

USP7 = USP7 (UniProt Q93009)
Method in brief: as §1

USP8 = biological target: T5, USP8 (UniProt P40818)
T5 sequence (whole entry): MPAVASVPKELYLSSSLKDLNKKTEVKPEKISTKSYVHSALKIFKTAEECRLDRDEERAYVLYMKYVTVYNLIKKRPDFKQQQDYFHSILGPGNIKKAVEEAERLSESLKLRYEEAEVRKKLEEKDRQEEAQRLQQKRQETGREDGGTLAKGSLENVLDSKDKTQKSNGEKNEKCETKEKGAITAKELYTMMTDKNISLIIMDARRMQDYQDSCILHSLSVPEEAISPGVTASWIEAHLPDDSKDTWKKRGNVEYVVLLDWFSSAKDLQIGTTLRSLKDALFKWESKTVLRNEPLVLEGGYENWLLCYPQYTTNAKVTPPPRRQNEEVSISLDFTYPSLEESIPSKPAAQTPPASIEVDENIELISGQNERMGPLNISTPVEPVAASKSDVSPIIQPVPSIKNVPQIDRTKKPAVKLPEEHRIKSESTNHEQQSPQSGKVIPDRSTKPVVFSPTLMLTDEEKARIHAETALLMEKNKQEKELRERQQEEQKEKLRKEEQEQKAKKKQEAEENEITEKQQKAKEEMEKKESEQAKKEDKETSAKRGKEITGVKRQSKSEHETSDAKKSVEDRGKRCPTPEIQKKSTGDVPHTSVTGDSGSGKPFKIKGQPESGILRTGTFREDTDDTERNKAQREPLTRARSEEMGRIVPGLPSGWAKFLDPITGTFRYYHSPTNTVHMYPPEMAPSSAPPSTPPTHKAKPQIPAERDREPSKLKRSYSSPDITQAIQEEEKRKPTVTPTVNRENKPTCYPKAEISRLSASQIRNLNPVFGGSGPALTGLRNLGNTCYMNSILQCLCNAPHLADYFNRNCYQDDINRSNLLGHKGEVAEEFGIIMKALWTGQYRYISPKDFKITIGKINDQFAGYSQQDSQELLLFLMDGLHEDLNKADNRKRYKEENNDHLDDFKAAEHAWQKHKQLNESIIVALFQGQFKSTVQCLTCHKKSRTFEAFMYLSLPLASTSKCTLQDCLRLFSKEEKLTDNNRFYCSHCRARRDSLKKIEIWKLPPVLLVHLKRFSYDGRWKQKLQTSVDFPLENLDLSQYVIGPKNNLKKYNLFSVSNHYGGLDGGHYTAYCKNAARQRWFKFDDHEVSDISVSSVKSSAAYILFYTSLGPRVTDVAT
Method in brief: as §1

USP9X = USP9X (UniProt Q93008)
Method in brief: as §1

UniProt O00487 = biological target: UniProt O00487
Method in brief: as §1

Measured: log2 ratio of Biotin-Ahx-Ub-VS probe labelling

Sequence of UniProt O00487 (O00487 whole entry): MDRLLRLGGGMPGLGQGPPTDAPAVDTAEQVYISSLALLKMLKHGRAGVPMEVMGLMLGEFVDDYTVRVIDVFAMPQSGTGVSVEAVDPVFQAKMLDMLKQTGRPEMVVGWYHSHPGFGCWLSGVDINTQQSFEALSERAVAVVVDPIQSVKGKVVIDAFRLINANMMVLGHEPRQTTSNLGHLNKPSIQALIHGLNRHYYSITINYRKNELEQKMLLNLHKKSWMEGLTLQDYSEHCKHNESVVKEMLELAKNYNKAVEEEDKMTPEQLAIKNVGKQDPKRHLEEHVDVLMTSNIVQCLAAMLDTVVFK
Sequence of USP7 (Q93009 whole entry, looked up): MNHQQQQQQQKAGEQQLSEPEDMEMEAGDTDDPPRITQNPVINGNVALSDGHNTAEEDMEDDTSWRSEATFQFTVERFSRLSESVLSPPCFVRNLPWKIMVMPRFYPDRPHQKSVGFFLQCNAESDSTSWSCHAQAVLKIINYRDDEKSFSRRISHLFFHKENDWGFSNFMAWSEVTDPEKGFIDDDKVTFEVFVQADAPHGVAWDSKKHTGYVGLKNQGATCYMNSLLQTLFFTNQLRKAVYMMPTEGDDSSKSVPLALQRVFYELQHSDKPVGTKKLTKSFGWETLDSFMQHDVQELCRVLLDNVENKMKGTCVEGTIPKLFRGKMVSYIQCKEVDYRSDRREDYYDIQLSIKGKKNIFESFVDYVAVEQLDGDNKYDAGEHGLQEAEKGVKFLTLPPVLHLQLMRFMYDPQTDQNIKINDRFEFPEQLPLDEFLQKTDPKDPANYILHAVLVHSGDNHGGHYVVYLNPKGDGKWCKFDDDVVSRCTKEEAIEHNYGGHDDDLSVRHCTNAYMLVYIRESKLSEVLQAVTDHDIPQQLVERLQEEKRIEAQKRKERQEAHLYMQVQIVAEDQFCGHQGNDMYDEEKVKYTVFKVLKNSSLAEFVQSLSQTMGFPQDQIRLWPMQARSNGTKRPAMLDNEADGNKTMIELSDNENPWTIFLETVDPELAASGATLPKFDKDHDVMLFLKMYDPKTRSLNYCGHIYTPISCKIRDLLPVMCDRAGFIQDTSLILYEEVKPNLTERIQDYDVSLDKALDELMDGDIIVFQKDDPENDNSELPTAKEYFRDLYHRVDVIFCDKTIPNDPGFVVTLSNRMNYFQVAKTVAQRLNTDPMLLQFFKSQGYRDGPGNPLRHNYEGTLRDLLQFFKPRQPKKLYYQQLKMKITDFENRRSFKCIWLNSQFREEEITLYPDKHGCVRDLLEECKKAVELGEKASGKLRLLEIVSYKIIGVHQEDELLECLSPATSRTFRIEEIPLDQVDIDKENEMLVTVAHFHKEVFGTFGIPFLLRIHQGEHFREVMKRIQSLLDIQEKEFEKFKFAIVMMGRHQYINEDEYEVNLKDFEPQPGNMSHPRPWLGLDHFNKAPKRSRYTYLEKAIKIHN
Sequence of USP54 (Q70EL1 whole entry): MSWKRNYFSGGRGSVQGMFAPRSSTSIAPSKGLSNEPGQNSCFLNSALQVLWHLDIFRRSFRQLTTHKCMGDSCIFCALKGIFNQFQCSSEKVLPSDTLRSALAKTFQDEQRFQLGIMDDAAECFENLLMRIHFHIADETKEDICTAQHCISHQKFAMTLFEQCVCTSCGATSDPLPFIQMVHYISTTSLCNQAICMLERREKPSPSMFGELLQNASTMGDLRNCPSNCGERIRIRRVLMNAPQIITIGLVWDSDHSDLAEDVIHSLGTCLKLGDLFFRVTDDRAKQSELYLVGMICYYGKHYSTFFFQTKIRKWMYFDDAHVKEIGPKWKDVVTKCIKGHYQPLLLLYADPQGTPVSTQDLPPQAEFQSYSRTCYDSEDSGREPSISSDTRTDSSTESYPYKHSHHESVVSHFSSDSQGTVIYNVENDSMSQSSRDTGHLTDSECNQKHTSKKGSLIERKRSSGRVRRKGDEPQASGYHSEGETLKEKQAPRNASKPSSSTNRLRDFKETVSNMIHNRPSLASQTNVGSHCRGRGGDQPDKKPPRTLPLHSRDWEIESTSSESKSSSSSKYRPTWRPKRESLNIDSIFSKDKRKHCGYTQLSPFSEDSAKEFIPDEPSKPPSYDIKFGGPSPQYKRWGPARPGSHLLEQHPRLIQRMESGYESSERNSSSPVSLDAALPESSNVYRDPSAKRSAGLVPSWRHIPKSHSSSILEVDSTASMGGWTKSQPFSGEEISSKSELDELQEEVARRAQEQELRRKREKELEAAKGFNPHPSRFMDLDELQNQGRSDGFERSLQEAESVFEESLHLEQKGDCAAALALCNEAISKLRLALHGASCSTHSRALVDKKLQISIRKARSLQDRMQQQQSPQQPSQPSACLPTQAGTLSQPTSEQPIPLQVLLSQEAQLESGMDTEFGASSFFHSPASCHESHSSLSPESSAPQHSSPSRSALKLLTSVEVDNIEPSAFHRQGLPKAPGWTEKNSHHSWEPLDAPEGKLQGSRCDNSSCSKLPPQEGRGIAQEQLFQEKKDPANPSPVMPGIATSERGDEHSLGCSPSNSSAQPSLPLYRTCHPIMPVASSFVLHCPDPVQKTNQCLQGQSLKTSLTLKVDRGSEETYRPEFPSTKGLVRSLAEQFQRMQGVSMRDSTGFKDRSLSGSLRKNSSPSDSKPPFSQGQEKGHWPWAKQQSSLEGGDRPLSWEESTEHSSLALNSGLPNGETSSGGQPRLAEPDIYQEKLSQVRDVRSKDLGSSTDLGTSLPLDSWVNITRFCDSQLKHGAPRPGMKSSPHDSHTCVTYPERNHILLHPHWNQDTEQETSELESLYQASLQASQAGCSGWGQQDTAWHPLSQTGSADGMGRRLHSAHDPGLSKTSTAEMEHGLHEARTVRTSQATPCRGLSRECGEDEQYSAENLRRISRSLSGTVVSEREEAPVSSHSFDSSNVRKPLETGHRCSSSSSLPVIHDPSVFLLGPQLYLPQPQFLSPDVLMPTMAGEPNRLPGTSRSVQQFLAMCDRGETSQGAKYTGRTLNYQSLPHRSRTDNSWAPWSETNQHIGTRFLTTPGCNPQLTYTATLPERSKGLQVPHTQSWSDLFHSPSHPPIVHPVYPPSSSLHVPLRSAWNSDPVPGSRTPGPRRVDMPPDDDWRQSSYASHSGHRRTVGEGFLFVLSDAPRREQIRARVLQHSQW
Sequence of USP46 (P62068 whole entry): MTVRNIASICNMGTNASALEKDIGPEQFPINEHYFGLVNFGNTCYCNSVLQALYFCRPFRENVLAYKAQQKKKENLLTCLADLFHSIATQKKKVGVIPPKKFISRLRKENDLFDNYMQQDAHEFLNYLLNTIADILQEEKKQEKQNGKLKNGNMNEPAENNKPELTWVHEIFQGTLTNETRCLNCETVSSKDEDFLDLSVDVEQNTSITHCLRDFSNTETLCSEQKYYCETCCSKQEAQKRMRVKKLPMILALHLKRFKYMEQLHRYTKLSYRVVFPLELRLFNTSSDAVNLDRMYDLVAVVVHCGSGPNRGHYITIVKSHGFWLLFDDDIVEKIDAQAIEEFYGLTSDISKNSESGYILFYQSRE

CC1(NC(=O)CCl)CCS(=O)(=O)C1 (stereo not given)
inactive: USP42 0.324 | USP46 -0.538 | USP47 -0.0229 | USP48 -0.544 | USP5 -0.73 | USP54 1.09 | USP7 -0.793 | USP8 -0.788 | USP9X -0.847 | UniProt O00487 -0.00664
